Screening results as filed in PubChem.
S1P4 agonist: agonists of human S1P4 receptor. O95977. S1P4-expressing cell line, agonist reporter assay. activation, % at 4.98 µM. 220,000 compounds, 0.35% hits. AID 1509; in the data active = activation above about 11%;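 also: 0% = DMSO vehicle and 100% = reference agonist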
S1P3 antagonist: blocks the human S1P3 receptor | Q99500 | CHO S1P3 NFAT-BLA reporter, FRET fluorescence, antagonist mode | inhibition, % at 4.98 µM | 170,000 compounds, 0.27% hits;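 active = inhibition above the plate cutoff, the mean inhibition of test wells on that plate plus 3 SD, cut at about 28% in these data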;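 also: cells challenged with S1P at its EC80 of 0.8 µM; blue over green emission ratio from cleaved BLA substrate after 4 h stimulation; 0% = S1P-stimulated wells and 100% = unstimulated DMSO-only wells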
EP2 modulator: modulates human prostaglandin E2 receptor EP2 signaling; EP2-expressing cells, cAMP HTRF FRET, PGE2 co-stimulation; 260,000 compounds, 0.83% hits; P43116; induction, % at 25 µM;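 active = compounds whose cAMP rise, as percent of the full-agonist control response, exceeds 60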;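 also: rat C6 glioma line stably carrying human EP2 under a CMV promoter; the protocol text gives 20 µM as final concentration; 100% = response of wells given 1 µM PGE2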
S1P4 antagonist: human S1P4 receptor antagonism; S1P4-expressing cells, antagonist mode, reporter read-out; 220,000 compounds, 0.26% hits; inhibition, % at 4.98 µM; AID 1510; in the data active = inhibition above about 29%;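 also: 0% = wells stimulated with agonist and 100% = vehicle wells without agonist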
EP2 antag: EP2 receptor (human) inhibition. P43116. C6 glioma cells expressing human EP2, cAMP TR-FRET; cells stimulated with saturating PGE2. inhibition, % at 25 µM. 260,000 compounds, 0.52% hits;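 active = percent inhibition above 40 after rounding to a whole number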;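 also: rat C6 glioma host cells with rolipram phosphodiesterase inhibitor present; the protocol text gives 20 µM as final concentration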
S1P4 agonist cf: confirmation of human S1P4 receptor agonists; shares compounds with S1P4 agonist; S1P4 agonist cell-based reporter assay; activation, % at 4.98 µM; 740 compounds, 7% hits; AID 1523; in the data active = activation above about 12%;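 also: 0% = vehicle and 100% = full reference agonist response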
S1P1 ag: activates human S1P1, counter-screen for S1P4 agonists; activation, % at 4.98 µM; S1P1 agonist cell-based assay, activation; 740 compounds, 4% hits; AID 1563; shares compounds with S1P4 agonist; in the data active = activation above about 21%;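 also: 0% = vehicle wells and 100% = reference agonist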
Target sequence (P21453 whole entry, looked up): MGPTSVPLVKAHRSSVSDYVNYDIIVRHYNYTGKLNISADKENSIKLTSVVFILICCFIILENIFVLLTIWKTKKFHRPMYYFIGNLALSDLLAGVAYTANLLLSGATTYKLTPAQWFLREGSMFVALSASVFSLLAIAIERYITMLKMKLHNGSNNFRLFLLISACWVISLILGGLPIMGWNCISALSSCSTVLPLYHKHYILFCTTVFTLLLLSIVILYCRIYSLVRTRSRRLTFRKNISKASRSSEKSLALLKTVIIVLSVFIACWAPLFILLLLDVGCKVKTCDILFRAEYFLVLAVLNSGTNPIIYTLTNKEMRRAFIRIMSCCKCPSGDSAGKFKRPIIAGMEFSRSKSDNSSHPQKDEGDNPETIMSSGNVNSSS
The depositor's hits bear a star; / = no result given. Most compounds without a hit are left out; they make up all but 1.9% or so of the library.

SMILES	S1P4 agonist	S1P3 antagonist	EP2 modulator	S1P4 antagonist	EP2 antag	S1P4 agonist cf	S1P1 ag
CCCCNC(=O)CCn1c(=O)c2ccccc2n(Cc2ccc(F)cc2)c1=O	15*	5	12	-20	5	-2	1
O=C(CN1CCC(O)(c2cccnc2)CC1)NCc1cccs1	/	/	-14	/	16	/	/
COc1ccc(S(=O)(=O)N2CCC(C(=O)Nc3ccc(Cl)c(Cl)c3)CC2)cc1	/	/	-117	/	10	/	/
Cc1nc(-c2cccc(NS(=O)(=O)c3cccc4ccccc34)c2)cs1	12*	/	33	4	10	-2	4
O=C(Nc1ccn(Cc2ccccc2)n1)c1cccc(Cn2cc([N+](=O)[O-])cn2)c1	13*	6	-12	1	5	-1	1
CC(=O)Oc1cc(OC(C)=O)c2c(c1)O[C@H](c1ccc(OC(C)=O)c(OC(C)=O)c1)[C@H](OC(C)=O)C2	/	/	1	/	13	/	/
Cc1ccc(S(=O)(=O)NCCC(c2ccc(F)cc2)c2ccco2)cc1 (centres undefined)	0	-10	58	-19	3	/	/
CC(C)(Oc1ccc(Cl)cc1)C(=O)Nc1ccc(S(=O)(=O)N2CCCC2)cc1	/	/	12	/	11	/	/
c1ccc(-c2nccc(-c3ccc(-n4cnc5ccccc54)cc3)n2)cc1	83*	/	48	-11	/	-1	5
CCC(C)NC(=O)c1cnc2n(c1=O)CCS2 (centres undefined)	25*	-12	2	-6	12	-2	4
O=C(CSc1ncccc1-c1nc2ccccc2[nH]1)N1CCCCCC1	/	/	-45	/	6	/	/
Cc1nc2cc(N3CCC(C)CC3)c(NC(=O)C3CC3)cc2c(=O)n1Cc1ccccc1	/	/	34	/	12	/	/
CCOC(=O)C1=C(N)OC2=C(C(=O)CC(C)(C)C2)C1c1ccc(F)cc1 (centres undefined)	/	/	14	/	12	/	/
CCOC(=O)n1ccc(C(=O)Nc2ccccc2F)n1	16*	-3	10	3	3	0	-9
CC(/C=C\c1ccccc1)=C/C(=O)O	0	-10	-8	-3	2	/	/
COC(=O)N/N=C(\CCC(=O)O)c1cccs1	27*	4	1	-15	11	-2	-6
Cn1c(O)c(C=Nc2ccc(N3CCOCC3)cc2)c(=O)n(C)c1=S	30*	-18	-4	12	8	-2	-1
CCN1CCN(c2cc(C)c3cc(NC(=O)c4cccs4)ccc3n2)CC1	56*	0	-29	11	13	-3	-8
Cc1sc2nc(Cc3ccccc3)n(C3CCN(CC(N)=O)CC3)c(=O)c2c1C	/	/	49	/	2	/	/
C/C(CC(=O)Nc1ccc(OCc2ccccc2)cc1)=N\NC(=O)C(=O)Nc1cccc(C)c1	19*	-17	-10	6	9	-2	-5
Cc1ccc(-c2nnc(N3CCC(C)CC3)c3ccccc23)cc1C	2	-12	31	-4	9	/	/
NC(=O)c1cc2ccc(O)cc2oc1=Nc1ccccc1	33*	-25	30	-47	10	1	6
Cn1c(=O)[nH]c(=O)c2c1nc(N)n2Cc1ccccc1Cl	/	/	-3	/	9	/	/
CC(C)C(=O)N1CCN(c2ccc(NC(=O)c3ccc(Br)o3)cc2)CC1	0	-18	-10	-2	11	/	/
Nc1nc(N2CCOCC2)nc2ccccc12	22*	-32	-9	0	12	-1	-7
SMILES	S1P4 agonist	S1P3 antagonist	EP2 modulator	S1P4 antagonist	EP2 antag	S1P4 agonist cf	S1P1 ag
Cc1cc(Nc2cc(F)ccc2C)n2nc(C)nc2n1	14*	-44	-8	0	9	-2	-8
Cc1ccc(S(=O)(=O)/N=C2\CN(C)C(=O)N2C)cc1	16*	-5	36	-6	10	-1	3
Cc1ccc(NC(=O)CCN2CCCCC2)cc1C	/	/	-24	/	5	/	/
Cn1c(=O)oc2cc(S(=O)(=O)N3CCC(C(=O)NCCc4ccccc4)CC3)ccc21	14*	10	-21	-6	8	-2	-7
c1ccc(CC2CCCNC2)cc1 (centres undefined)	49*	-5	10	-4	7	1	9
COc1ccc(F)cc1S(=O)(=O)n1nnc2ccccc21	74*	-23	21	-5	2	-1	1
Cc1cc(=O)oc2cc3c(cc12)OCCN3	12*	-52	19	-10	14	5	5
